Only some compounds are listed: those with a hit (about 3.1% of all), similar ones and a draw of the others.
EPAC1 agonist: validation of human EPAC1 agonists | O95398 | EPAC1 Rap1b BODIPY-GDP exchange, fluorescence | Potency, µM, inactives show max response, positive = active, hits mostly activators | actives 1% (n = 16,000) | AID 1645883; also: nearly all actives have a fitted effect of over 70% in size
EPAC2 ant val: human EPAC2 antagonism, validation. Q8WZA2. EPAC2 Rap1B BODIPY-GDP exchange, fluorescence. Potency, µM (titrated, usually from 112 µM), for inactives: at the top dose activity, negative = inhibition, most hits filed as inhibitors. AID 1645886. actives 1.7% (n = 16,000);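 also: 100% = activation by cAMP agonist control; nearly all actives have a fitted effect of over 40% in size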
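Normalized against a 6.5 mM cAMP agonist control, compounds were tested on 100 nM EPAC2 exchanging Rap1B-bound BODIPY-GDP (250 nM) for 50 uM GDP. Fluorescence drop (ex 480, em 540 nm) was tracked at room temperature over 30 min at 5-min intervals.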
Active calls of the source: *; i = inactive; ? = inconclusive; ! = not active in a repeat; [ ] = another dose, or the depositor's remark. Calls follow the shape of the dose curve; as a rule, active = well fitted curve in the direction sought with a large enough effect; inconclusive = small, poorly fitted or top-dose-only effect, or another doubt; inactive = no such curve, though single readings can be large; an effect the other way counts as inactive or inconclusive. Unless noted, % is scaled to controls: 0 for no effect and ±100 for the full control effect; potency is read from the fitted curve at half-maximal effect.

SMILES	EPAC1 agonist	EPAC2 ant val
Cc1cccc2c(Nc3ccc4c(c3)OCO4)nc(CN3CCC(N4CCCCC4)CC3)nc12	6%	-21%
CC(=O)Oc1ccc2c(c1)CC[C@@H]1[C@@H]2CC[C@]2(C)[C@@H](O)CC[C@@H]12	28µM*	88%
O=c1c(-c2ccc(O)cc2)coc2cc(O)cc(O)c12	-5%	-18%
Cc1cnc(SCc2ccccn2)nc1C1CCCN(C(=O)c2cccc(-c3cccc(F)c3)c2)C1 (stereo not drawn)	15%	?
COc1ccccc1C1CN(CCNC(=O)c2ccc3c(c2)OCCO3)Cc2ccccc2O1 (stereo not drawn)	8%	-15%
O=C(NNCS(=O)(=O)O)c1ccncc1	56µM*	i
CCN(CC)CCNC(=O)c1cnn(-c2nccc(-c3cc4ccccc4o3)n2)c1C	-5%	-7%
O=S(=O)(N(Cc1ccccc1)[C@@H](CO)Cc1ccccc1)N(Cc1ccccc1)[C@@H](CO)Cc1ccccc1	-5%	-2%
CCN(CC)c1ccccc1/C=C/[n+]1ccc(CCCCI)c2ccccc21	-110%	56µM*
COC(=O)c1ccc(CN2CCOc3ccc(CN4CCC(O)(c5cccnc5)CC4)cc3C2)cc1	0%	8%
C=CS(=O)(=O)N(Cc1ccccc1Br)[C@H](CO)Cc1ccccc1	12%	35µM*
CN(C)CC/C=C1/c2ccccc2CSc2ccccc21	-20%	-10%[56.6 µM]
O=c1cnc2cnc(OCc3ccccc3)nc2n1CCc1ccccc1	?	22µM*
O=c1c(-c2ccc(Cl)cc2)nc2cncnc2n1Cc1ccccc1	?	-28%
c1ccc2c(Cc3c[nH]c4ccccc34)c[nH]c2c1	100µM*	?
Cc1cc(C)c(S(=O)(=O)Nc2ccccc2C(F)(F)F)c(C)c1	6%	45µM*
CN1CCN(CCCN2c3ccccc3Sc3ccc(Cl)cc32)CC1	14%	35µM*!
COc1cc([C@@H]2c3cc4c(cc3[C@@H](O[C@@H]3O[C@@H]5CO[C@@H](C)O[C@@H]5[C@H](O)[C@@H]3O)[C@H]3COC(=O)[C@H]23)OCO4)cc(OC)c1O	-4%	-11%[29.6 µM]
O=C(c1cnccn1)N1CCC[C@@]2(CCN(C(c3ccccc3)c3ccccc3)C2)C1	7%	50µM*
Cn1cccc1C(=O)N1CCC[C@@]2(CCN(c3cccc(-c4ccccc4)c3)C2)C1	17%	-29%
Cc1cnc(C)c(-c2ccc3c(c2)CC(CNC(=O)Cc2c(C)[nH]c4ccccc24)O3)n1 (stereo not drawn)	-7%	-17%
O=S(=O)(O)c1ccc2c(N=Nc3ccc(S(=O)(=O)O)c4ccccc34)c(O)c(S(=O)(=O)O)cc2c1	-63%	50µM*
CNCC(=O)N[C@@H](CCCN=C(N)N)C(=O)N[C@H](C(=O)N[C@@H](Cc1ccc(O)cc1)C(=O)N[C@H](C(=O)N[C@@H](Cc1cnc[nH]1)C(=O)N1CCC[C@H]1C(=O)N[C@@H](C)C(=O)O)C(C)C)C(C)C	-1%	-9%
COc1cc([C@@H]2c3cc4c(cc3C(O[C@@H]3O[C@@H]5CO[C@@H](C)O[C@H]5[C@H](O)[C@H]3O)C3COC(=O)[C@@H]32)OCO4)cc(OC)c1OP(=O)(O)O (stereo partly drawn)	-3%	20%
CO[C@@H]1[C@@H](OC)[C@H](C)[C@@](O)(CC(=O)O)O[C@H]1[C@H](C)[C@H]1O[C@@]2(CC[C@@](C)([C@H]3CC[C@@](C)([C@@H]4O[C@@H]([C@H]5O[C@](C)(O)[C@H](C)C[C@@H]5C)C[C@@H]4OC4C[C@H](OC)[C@@H](OC)[C@H](C)O4)O3)O2)C[C@H](O)[C@H]1C (stereo partly drawn)	-53%	5%
SMILES	EPAC1 agonist	EPAC2 ant val
COC(=O)[C@H]1[C@H]2C[C@@H]3c4[nH]c5cc(OC)ccc5c4CCN3C[C@H]2C[C@H](OC)[C@@H]1OC	3%	20%
COC(=O)N1CCC2(CCCN(Cc3cc(C(F)(F)F)cc(C(F)(F)F)c3)C2)CC1	-28%	-25%
CC(C)=CCc1c2c(c3occ(-c4ccc(O)cc4)c(=O)c3c1O)C=CC(C)(C)O2	-170%	32µM*
COc1cc2ccc(=O)oc2cc1O	100µM*!	-16%
CC(=O)Oc1ccc2c(c1)CCC1C2CC[C@]2(C)C(OC(C)=O)CCC12 (stereo partly drawn)	?	-21%
O=S(c1cc(Cl)cc(Cl)c1O)c1cc(Cl)cc(Cl)c1O	-3%	?
COc1cccc(OC)c1OCCNC[C@@H]1COc2ccccc2O1	-16%	-28%
Cc1nc(NCc2c(C)nn(C)c2Cl)sc1-c1ccn(CC2COc3ccccc3O2)n1 (stereo not drawn)	6%	?
CC(=O)O[C@H]1C[C@@H]2CC[C@@H]3[C@H](CC[C@@]4(C)[C@H]3C[C@H](N3CC[N+](C)(C)CC3)[C@@H]4OC(C)=O)[C@@]2(C)C[C@@H]1N1CC[N+](C)(C)CC1	-8%	10%
CC(C)(C)NCC(O)CSc1nc(-c2ccc(C(N)=O)s2)cs1 (stereo not drawn)	-2%	3%
COc1ncc2nc(CCc3ccccc3)c(=O)n(-c3ccccc3)c2n1	?	-44%
COc1ccccc1N1CCN(c2nc(CNC(=O)c3ccccc3F)nc3ccccc23)CC1	7%	?
CCOC(=O)[C@H](CS)NCCN[C@@H](CS)C(=O)OCC	-29%	8%
C[C@@]12C(=O)OC(=O)[C@@]1(C)C1CCC2O1	-33%	12%
O=C(c1csnn1)N1CCC2(CC1)CN(c1cccc(-c3ccccc3)c1)C2	100µM*	?
CCCCC[C@H](O)C=C[C@H]1[C@H](O)CC(=O)[C@H]1CCCCCCC(=O)O	-19%	56µM*
C=CC[C@@H]1/C=C(\C)C[C@H](C)C[C@H](OC)[C@H]2O[C@@](O)(C(=O)C(=O)N3CCCC[C@H]3C(=O)O[C@H](/C(C)=C/[C@@H]3CC[C@@H](O)[C@H](OC)C3)[C@H](C)[C@@H](O)CC1=O)[C@H](C)C[C@@H]2OC	-64%	79µM*
O=C1CC(c2ccc(O)cc2)Oc2ccccc21 (stereo not drawn)	-12%	?
COc1ccc(C(C)=O)cc1	14%	-29%
C=CC1=C(C)C2=CC3=NC(=C(CC(=O)[O-])C4=NC(=C(C)C4=C([O-])[O-])C=c4[n-]c(c(C)c4CC)=CC1=N2)C(CCC(=O)[O-])C3C.[Cu+2].[Na+].[Na+].[Na+] (stereo not drawn)	-65%	2%
Cc1cc(-c2ccc(N=Nc3ccc4c(S(=O)(=O)O)cc(S(=O)(=O)O)c(N)c4c3O)c(C)c2)ccc1N=Nc1ccc2c(S(=O)(=O)O)cc(S(=O)(=O)O)c(N)c2c1O	-10%	32µM*!
CO[C@@H]1[C@@H](O[C@@H]2O[C@H](C)[C@@H](O[C@H]3C[C@@](C)(O)[C@@H](OC(=O)CC(C)C)[C@H](C)O3)[C@H](N(C)C)[C@H]2O)[C@@H](CC=O)C[C@@H](C)C(=O)/C=C/C2OC2C[C@@H](C)OC(=O)C[C@H]1OC(C)=O (stereo partly drawn)	-17%	1%
CC1(COc2ccc(CC3SC(=O)NC3=O)cc2)CCCCC1 (stereo not drawn)	-13%	50µM*!
Cc1ccccc1CNc1ncnc2c1ncn2[C@@H]1O[C@H](CO)[C@@H](O)[C@H]1O	-26%	8%
COc1ccc(-c2oc3ccccc3c(=O)c2O)cc1OC	6%	-10%
COc1ccc2c(c1)c(CC(=O)O)c(C)n2Cc1ccc(Cl)cc1	1%	-25%
CCCCCCCCCCCCCCCC[N+](C)(C)Cc1ccccc1	-43%	79µM*
COc1ccc(C(=O)N2CCC3(CC2)CN(c2cccc(-c4ccccc4)c2)C3)cc1	112µM*	-26%
CCc1nc(CN2CCOc3ccc(C(O)C4CCCCC4)cc3C2)c(C)[nH]1 (stereo not drawn)	-4%	-15%
